Laboratory results reported in ChEMBL document CHEMBL3988442, “University of Dundee, Small-Polar-MMV Screening Library” (2021).
Hit rate of the full screen: of about 48,000 compounds, about 13,000 (27%) showed an effect of 50% or more. The list shows a part of the results.

tested on: Wolbachia pipientis; test: Anti-Wolbachia Cell-Based Screen; assay type: functional; design: scale not given: in the data most compounds retested in dose-response had high values; conditions: 5 µM

SMILES | Percent Effect [%]
CCN(c1cc(C)cc(C)c1)S(=O)(=O)c1cc(C(=O)O)cs1 | 116.9
CC1(C)CC(CN2CCC3(CCC(=O)N(C4CCC4)C3)CC2)CCO1 (centres undefined) | -1.352
Cc1cc(C(=O)NCc2cc(C)oc2C)no1 | 107.3
Cc1cccc(CN(C(=O)CS(C)(=O)=O)C(C)C)c1 | -6.499
Cc1cnc(N2CCC(c3ccccc3)CC2)nc1-c1ccnn1C | -8.504
CC(=O)N1CCC2(CC1)CN(C(=O)c1cccc3[nH]ccc13)C2 | 7.707
CCNc1cc2c(nn1)CCN(C(=O)CCc1c(C)noc1Cl)C2 | 92.82
Cn1cccc1C(O)CNS(=O)(=O)c1ccccc1F (centres undefined) | -11.88
CSCCCN1CCC(c2nnc(Cn3ccnc3)n2C2CC2)CC1 | 14.62
Cc1noc(C)c1CN1CCN(Cc2nccn2C)CC1 | -9.314
c1ccc(N2CCc3ncnc(C4CC4)c3CC2)nc1 | -3.177
Cc1ccc(N2CCO[C@H]3CN(Cc4cc(C)on4)CC[C@H]3C2=O)cn1.O=C(O)C(F)(F)F.O=C(O)C(F)(F)F | -4.354
Cc1cc(CN(C)c2nc(-c3ccco3)nc3c2CCN(C)CC3)on1 | 70.19
CC(C)c1cc(C(=O)N2C[C@H]3CC[C@@H]2CN(Cc2ccccn2)C3)no1 | -1.053
CCOc1ccc(C(=O)N2CCCC2c2cnn(C)c2)cn1 (centres undefined) | 110.2
CN(C)C(=O)c1ccc2c(c1)N(C)C(CC(=O)NC(C)(C)CO)CO2 (centres undefined) | -1.046
CSCCCN1CCC[C@]2(C(=O)O)CN(c3cnccn3)CC[C@@H]12 | -18.46
Cc1nc(C(C)N(C)Cc2nc(CCC(C)C)no2)c(C)s1 (centres undefined) | 1.881
O=C(c1nnn(-c2ccc(C(F)(F)F)cc2)n1)N1CC(O)C1 | 9.515
O=C1CNc2ncnc(Nc3cccc(Cn4cccn4)c3)c2N1 | 129.6
C=Cn1ncc(CN2C[C@@H]3C[C@@H](O)CN3C[C@H]2Cc2ccccc2)c1C | 130.9
O=C(NCc1cc(=O)n2c(n1)CN(CC1CCOC1)CCC2)C1CC1.O=C(O)C(F)(F)F (centres undefined) | -7.493
Cc1nc(N(C)C)nc(NCCc2c[nH]cn2)c1C | 92.29

SMILES | Percent Effect [%]
Cc1ccc(Cl)cc1C(=O)N1CCC2(CC1)c1ccccc1[C@@H](N)[C@@H]2O | -15.25
O=C(O)C(F)(F)F.O=C(c1ccco1)N1CCOCC2(CCN(C3CCOCC3)C2)C1 (centres undefined) | 7.241
O=C(Nc1ccc(N2CCCC2)nc1)N1CCc2sccc2C1 | 6.616
c1ccc(OCc2noc(CN3CCN(C4CCCC4)CC3)n2)cc1 | 4.136
Cc1nnc(C2Cc3ccccc3CN2Cc2nc(C3CC3)no2)o1 (centres undefined) | -2.569
Cc1cn2nc(N3CCCC3C(=O)N3CCN(C)CC3)sc2n1 (centres undefined) | -72.4
Cc1nc(-c2ccccc2)sc1CNC1CCc2ncnn2C1 (centres undefined) | 88.63
COCc1ccccc1NC(=O)NC(C)c1ccc(C)o1 (centres undefined) | -2.277
COCCN(Cc1nc2c(cnn2C)c(=O)[nH]1)C(C)c1ccccc1 (centres undefined) | 98.63
COCCN(C(=O)c1ccc(OC)cc1)c1ccc(C#N)cc1 | 3.07
O=C(c1cnc(NCC2CCCO2)c(Cl)c1)N1CCOCC1 (centres undefined) | 2.383
Cc1cc(C(=O)N2CCCC(n3nc(C)cc3C)C2)on1 (centres undefined) | 6.311
CSc1ccc(-c2cc(CN)nc3ccnn23)cc1.Cl | 95
Cc1nc(C)n(CC2CCCCN2c2ncnc3ccsc23)n1 (centres undefined) | 109.8
CC(C)CC(NC(=O)c1cnn(C)c1)C(=O)Nc1cc[nH]n1 (centres undefined) | -3.159
COC[C@@]12CCO[C@@H]1CCN(Cc1ccccc1F)C2.O=C(O)C(F)(F)F | -5.713
CCCc1cc(C(=O)N2C[C@H]3CCC[C@@]3(CO)C2)[nH]n1 | 14.56
COCC(=O)N1CCCC2(CCN(c3cncnc3)C2=O)C1 (centres undefined) | -8.381
CC(C)NC(=O)N1CCCCCC1C1CCN(c2ncccn2)CC1 (centres undefined) | -15.72
CCNC(=O)CN(Cc1ccoc1)C1CCCCC1 | -9.878
CN1CCC2(CCN(Cc3nccs3)CC2)C1=O.O=C(O)C(F)(F)F | 4.782
CC1CN(c2ccc(CNC(=O)NCc3ccoc3)cn2)CCO1 (centres undefined) | 4.131
CCN(C(=O)C(C)C)C(c1cccnc1)c1ccc2c(c1)CCO2 (centres undefined) | 4.729

SMILES | Percent Effect [%]
CCc1nc2c(N3CCCC(c4nccn4CCOC)C3)ncnc2o1 (centres undefined) | -3.273
Cc1nnc2n1CCN(Cc1csc(CC(=O)N(C)C)n1)C2 | -5.269
CN(CC(=O)N1CCN(c2ncccn2)CC1)c1ccc(Cl)cn1 | -31.13
Cn1cc(CN2C[C@@H]3COC[C@]3(COCC3CC3)C2)cn1.O=C(O)C(F)(F)F | 100.8
COc1ccc(C(=O)O)c(OCC(=O)NC(C)c2ccccc2)c1 (centres undefined) | -11.95
COCCCN1CCC(CNc2nccc(-c3cnn(C)c3)n2)C1 (centres undefined) | 0.7819
Cc1cc(C)n(-c2cncc(NCCNC(=O)C(C)C)n2)n1 | 1.534
CCc1cnc(CNC(=O)N2CCCC(c3ncc[nH]3)C2)s1 (centres undefined) | -16.47
CC(NC(=O)COc1ccc(F)cc1)c1nnc2n1CCCCC2 (centres undefined) | -2.87
Cl.Cn1ccnc1N1CCN(C(=O)Cc2ccccc2)CC1 | 103.6
Cc1nc(C)n(CC2CCCN2CC(=O)Nc2nncs2)n1 (centres undefined) | -3.74
O=C(O)C(F)(F)F.O=S(=O)(C1CC1)N1CCC2(CCCN(c3ncccn3)C2)C1 (centres undefined) | 97.03
CC(=O)N1CCC2(CC1)CC(NC(=O)N(C)C)c1cc(C)ccc12 (centres undefined) | 112.2
COc1cc(C(C#N)NC(=O)CC2=CCCCC2)cc(OC)c1OC (centres undefined) | -9.8
COc1cccc(CN(C)Cc2nc3c(cnn3C)c(=O)[nH]2)c1OC | 14.32
CCN1CCC2(CCN(c3ncccn3)CC2)C1=O.O=C(O)C(F)(F)F | 93.98
Cc1cc(F)ccc1C(=O)N1C[C@@H]2COC[C@]2(CN(C)C)C1.O=C(O)C(F)(F)F | -5.19
CCOCC(O)CN1CCN(C(=O)c2ccc(N(C)C)nc2)CC1 (centres undefined) | -21.06
CCOC(=O)CC1CCCCN1C(=O)c1cc(=O)[nH]c(=O)[nH]1 (centres undefined) | 3.722
COCCNCc1cc2c(C)cc(C)cc2n2c(=O)n(C)nc12 | 88.13
CN(C)C(=O)N1CCC[C@]2(C(=O)N(C)C)CN(c3ccccn3)C[C@@H]2C1.O=C(O)C(F)(F)F | 123.8
Cc1nc(COCc2cnc3n2CCN(C(=O)C2CC2)C3C)cs1 (centres undefined) | -5.573
CCN1CCN(C2CCN(C(C(N)=O)c3ccccc3)CC2)C1=O (centres undefined) | -3.87
